# Assay results published in PubChem BioAssay (NCI).
# About 83,000 compounds went through this panel and 20% of them were active in at least one assay; those are over-represented in the sample as a whole.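 In brief: 96-well plates, 48 h treatment, single concentration, percent growth endpoint.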 Calls of active or inactive are those of the source.
# System: OVCAR-3 ovarian
# Assay: NCI-60 one-dose screen, 48 h (100 = growth as untreated, 0 = no growth, -100 = all killed)
# Conditions: 10 µM
# Experimental: Growth inhibition of the OVCAR-3 human tumor cell line is measured as a screen for anti-cancer activity. Cells are grown in 96 well plates and exposed to the test compound for 48 hours. Compounds are tested at a single concentration, which is 10^-5 M for most compounds. The reported endpoint is percent growth (GI% or GIPRCNT), where numbers from 0 - 100% represent growth inhibition, and numbers from -100% - 0 represent cell death. For example, a value of 40 represents 60% growth inhibition. A value of 0 means no net growth occurred over the course of the experiment. A value of -40 indicates 40% of cells at the beginning of the experiment died by the end of the experiment. A value of -100 means all cells are dead at the end of the experiment.
# NCI-60 Human Tumor Cell Lines Screen was performed using the standard one-dose NCI protocol, which is described in more detail at https://dtp.cancer.gov/discovery_development/nci-60/default.htm.
# Compounds with GIPRCNT values below 10 were considered active. Activity score was based on GIPRCNT using the following formula: […]
# Score is 0 for GIPRCNT values of 100 or above, 50 for GIPRCNT values of 0, and 100 for GIPRCNT values of -100.
row,Compound,growth
1,O=C(O)c1ccccc1C(=O)c1cccc2c(F)cccc12,117% (inactive)
2,NC(=O)C1CCCN(Cc2c[nH]c3ccccc23)C1 (stereo not given),104% (inactive)
3,CCCCCC(=O)N1c2ccccc2NC2=C(C(=O)CC(c3ccc(OC)c(OC)c3)C2)C1c1ccc(C(F)(F)F)cc1 (stereo not given),33.1% (inactive)
4,Cn1c(=O)c2[nH]c(C(O)c3ccc(Cl)cc3)nc2n(C)c1=O (stereo not given),109% (inactive)
5,Cc1cc(OI)c(C(C)C)cc1-c1cc(C(C)C)c(OI)cc1C,108% (inactive)
6,CCOC(=O)C(CCC1=NC(C)(C)CC(C)O1)C(=O)OCC (stereo not given),107% (inactive)
7,O=C(Nc1cccc(C(F)(F)F)c1)C(Cl)Cl,107% (inactive)
8,COc1cc(C(=O)n2nc(N)c3c(C)cc(C)nc32)cc(OC)c1OC,69.3% (inactive)
9,CCc1ccc(-c2nnc(COc3ccc(-c4nc5cc(Cl)c(Cl)cc5[nH]4)cc3OC)o2)cc1,65.6% (inactive)
10,COc1cc(/C=C/C(=O)c2cc(-c3ccc(F)cc3)ccc2O)cc(OC)c1OC,82.4% (inactive)
11,COC1OC2COC(c3ccccc3)OC2C(=O)C1NC(=O)c1ccccc1 (stereo not given),99.8% (inactive)
12,Nc1ccc2c(c1)Cc1cc(N)c(Cl)cc1-2,124% (inactive)
13,COc1c(C)c(C)c(OC)c2c1[nH]c(=O)c1c3cccnc3cn21,104% (inactive)
14,Oc1ccccc1-c1nnc(Cn2c(Cc3cccc4ccccc34)nc3ccccc32)o1,101% (inactive)
15,COc1cccc(-c2nnc(COc3ccc(-c4nc5ccccc5[nH]4)cc3OC)o2)c1,102% (inactive)
16,CCOCC[P+](c1ccccc1)(c1ccccc1)c1ccccc1,33.8% (inactive)
17,Nc1c(CNCc2nnn(Cc3ccccc3)c2N)nnn1Cc1ccccc1,107% (inactive)
18,COc1cc(C)c2sc3ccccc3c(=O)c2c1NCCN(C)C,87.4% (inactive)
19,CCOC(=O)c1sc(NC(=O)c2cc(OC)c(OC)c(OC)c2)nc1C,103% (inactive)
20,CCc1ccc(-c2nnc(COc3ccc(-c4nc5ccc(C)cc5[nH]4)cc3OC)o2)cc1,41.7% (inactive)

row,Compound,growth
1,O=C(NC1CCN(Cc2ccccc2)CC1)c1cc(-c2ccncc2)nc2ccc(Cl)cc12,15.5% (inactive)
2,NC1CCC(Nc2nc(NCc3ccc(-c4ccco4)nc3)c3ncn(C4CCCC4)c3n2)CC1 (stereo not given),1.37% (active)
3,NS(=O)(=O)c1ccc(N2N=C(c3ccc(-c4ccccc4)cc3)CC2c2ccc(Cl)cc2)cc1 (stereo not given),94.3% (inactive)
4,C[C@H](NC(=O)[C@@H]1CSSC[C@@H](NC(=O)Cc2nc3ccccc3cc2O)C(=O)NCC(=O)N1C)c1ccccc1,99% (inactive)
5,COc1cc(-c2cc(-c3cc(OC)c(OC)c(OC)c3)nc3nc(N)[nH]c(=O)c23)ccc1Oc1ccnc2cc(Cl)ccc12,-26.1% (active)
6,CCC1(C)OC(=O)NC1=O (stereo not given),112% (inactive)
7,CCCc1ccnc(NS(=O)(=O)c2ccc(N)cc2)n1,73.5% (inactive)
8,COc1cc(C2C=C(c3ccc(Cl)cc3)N=C3SC(C)=CN32)cc(OC)c1OC (stereo not given),103% (inactive)
9,CCNC1(NC#N)CCCCC1,109% (inactive)
10,CCc1ccc(-c2nnc(COc3ccc(-c4nc5ccccc5[nH]4)cc3OC)o2)cc1,4.63% (active)
11,N/C(=N\O)c1cn(C2OC(CO)C(O)C2O)c2ncnc(N)c12 (stereo not given),-18.3% (active)
12,Cc1cc(C)c2c(Nc3ncnc4c3sc3nc(C)cc(C)c34)n[nH]c2n1,101% (inactive)
13,COc1ccc(-c2cc(/C=C3\C(=O)Nc4cc(Cl)ccc43)[nH]n2)cc1OC,53% (inactive)
14,Cc1ccc(-n2nnc3c(sc4ccccc43)c2=O)cc1,37.1% (inactive)
15,CCCCCCCCCCCCCCCCCBr,114% (inactive)
16,CC(=O)CS(C)(=O)=O,111% (inactive)
17,Nc1nc2c(nnn2C2CC(O)C(CO)O2)c(=O)[nH]1 (stereo not given),40.8% (inactive)
18,CCCc1c(CC)c(=N)c2ccccc2n1C,85% (inactive)
19,CC(C)=C1CCC(C)C/C1=N\N=C(N)N (stereo not given),113% (inactive)
20,Cc1cc(C)c(/C=C2\C(=O)Nc3ccc(NC(=O)CCCCCCC(=O)NO)cc32)[nH]1,19.4% (inactive)
